# Hit rate of the full screen: of about 48,000 compounds, about 13,000 (27%) showed an effect of 50% or more. This is one part of the list.
# System: Wolbachia pipientis
# Test: Anti-Wolbachia Cell-Based Screen
# Assay type: functional
# Parameters: scale not given: in the data most compounds retested in dose-response had high values
# Settings: 5 µM
row,SMILES,Percent Effect
1,COCC1CC2(CCN(C(=O)c3cccc(C)c3)CC2)CO1 (configuration not stated),-11.23%
2,Cc1cnc(CNc2c(F)cccc2-n2cccn2)o1,-16.45%
3,Cc1nc(C)n(CC2CCCCN2c2ccnc(-c3ccccc3)n2)n1 (configuration not stated),-2.922%
4,O=C(NC1CC1)[C@H]1CN(Cc2ccc3c(c2)OCO3)C[C@H]2OCC[C@@H]12.O=C(O)C(F)(F)F,-14.17%
5,Cc1cc(C)n(CC2CCCCN2C(=O)c2ccc3nncn3c2)n1 (configuration not stated),3.82%
6,c1cc(N2CCCCC2)ccc1-c1noc(CN2CCOCC2)n1,101.7%
7,Cc1ncc(-c2ccnc(N3CCCCCC3)n2)c(-c2cccnc2)n1,-6.559%
8,Cc1cccc(OCCC(=O)N2CCCN(C(N)=O)CC2)c1C,-12.46%
9,CCOC(=O)C1CN(CC2CC2)Cc2ncn(CC)c21.O=C(O)C(F)(F)F (configuration not stated),1.772%
10,Cc1ccc(C2(CN3CCN(Cc4cncn4C)CC3)CC2)cc1.Cl,158.8%
11,CCc1ccccc1NC(=O)N1CCn2cnc(COC)c2C1,1.009%
12,Cn1cc(C(=O)CC2CCCN2C(=O)c2cncc3ccccc23)cn1 (configuration not stated),0.2394%
13,CCN1CCC(CC(=O)N2CCCCC2CCn2cccn2)CC1 (configuration not stated),1.727%
14,CCN1CCCC(O)(CNCc2ccc3c(c2)OCO3)C1 (configuration not stated),-9.558%
15,CCn1cc(NC(=O)CN2CCC(Oc3ccccc3C)CC2)c(C)n1,103.8%
16,COc1ccc(OC)c(C(=O)N2CCC(Nc3cccnc3)CC2)c1,94.46%
17,Cc1nc(CN2C(=O)C[C@@H]3[C@@H]2CCN3C(=O)C2CCOCC2)cs1,6.269%
18,CCOCCCC(=O)N(C)C(c1cccc(F)c1)c1ccccn1 (configuration not stated),89.97%
19,O=C(O)Cc1nc2nccc(-c3ccc(F)cc3)n2n1,127%

row,SMILES,Percent Effect
1,Cc1ccc(N2CCCC(N3CCC(CO)CC3)C2=O)cc1 (configuration not stated),-5.905%
2,Cc1cnc(N2CCCn3c(nnc3CN(C)C(C)C)C2)nc1.O=C(O)C(F)(F)F,99.73%
3,CCc1nc(C2CCCN2Cc2nccn2Cc2ccccc2)no1 (configuration not stated),3.12%
4,O=C(CN1CCOC(c2ccc(Cl)s2)C1)NCc1ccco1 (configuration not stated),16.69%
5,COc1ccc(OCCN(C)CCCn2cnc3c(N)ncnc32)cc1,102.2%
6,Cn1nnc2c1CCN(C(=O)C1CCC1)C2COCCN1CCCC1.O=C(O)C(F)(F)F (configuration not stated),-13.51%
7,O=C(CC1CCCC1)N1CCCC1c1nc(O)cc(-c2ccccn2)n1 (configuration not stated),-10.15%
8,CC(C)(CNC(=O)c1ccco1)CNC(=O)c1ccco1,-33.3%
9,Cc1ccc(CN2CCC3(CC(C(=O)NCC4CC4)=NO3)C2)cc1C (configuration not stated),21.96%
10,C[C@@H]1CN(c2cc(N3CCC(O)CC3)ncn2)C[C@@]1(O)C1CCC1,2.327%
11,CCc1ccccc1OCC(=O)Nc1ccnc(OCCN(C)C)c1,4.07%
12,c1cnnc(N2CCCC(NCc3nc(-c4cccs4)no3)C2)c1 (configuration not stated),-0.05894%
13,CC(C)C(=O)N1CCC(c2c(C(N)=O)sc3ccccc23)C1 (configuration not stated),99.6%
14,Cc1ccc2c(c1)C1(CCN(C(=O)C3CC3)CC1)CC2N1CCOCC1.O=C(O)C(F)(F)F (configuration not stated),4.954%
15,COc1ccccc1OCC(=O)NS(=O)(=O)c1ccc(F)cc1F,-4.254%
16,CCc1nc(C)c([C@H]2CN(C)C[C@@H]2C(=O)NCCc2cnccn2)[nH]1,-9.925%
17,Cc1cnn(C2CCCN(C(=O)c3ccn(C)c(=O)c3)C2)c1 (configuration not stated),-5.065%
18,Cc1ncc2c(n1)CN(CC(=O)Nc1nccs1)CC2,121.1%

# — ChEMBL document CHEMBL3988442, “University of Dundee, Small-Polar-MMV Screening Library” (2021)
